Test results reported in PubChem BioAssay AID1619 (SRMLSC, 2009).
Values joined by “and” are separate entries in the source; they are usually repeats but may differ in a detail not shown here. Identical values can stand only once. Screen size: about 220,000 compounds; about 830 (0.38%) were called active.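 The calls were made as follows: active = compound inhibiting the enzyme by more than half at any dose during confirmatory dose-response retesting; inconclusive = strong single-dose inhibitors picked by rank but not retested; inactive = the rest.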 Not all results are given here. Results with a measured potency or affinity are listed apart.

Target: Leucine aminopeptidase (Plasmodium falciparum (isolate 3D7)) (UniProt Q8IL11)
Sequence (Q8IL11 whole entry, looked up): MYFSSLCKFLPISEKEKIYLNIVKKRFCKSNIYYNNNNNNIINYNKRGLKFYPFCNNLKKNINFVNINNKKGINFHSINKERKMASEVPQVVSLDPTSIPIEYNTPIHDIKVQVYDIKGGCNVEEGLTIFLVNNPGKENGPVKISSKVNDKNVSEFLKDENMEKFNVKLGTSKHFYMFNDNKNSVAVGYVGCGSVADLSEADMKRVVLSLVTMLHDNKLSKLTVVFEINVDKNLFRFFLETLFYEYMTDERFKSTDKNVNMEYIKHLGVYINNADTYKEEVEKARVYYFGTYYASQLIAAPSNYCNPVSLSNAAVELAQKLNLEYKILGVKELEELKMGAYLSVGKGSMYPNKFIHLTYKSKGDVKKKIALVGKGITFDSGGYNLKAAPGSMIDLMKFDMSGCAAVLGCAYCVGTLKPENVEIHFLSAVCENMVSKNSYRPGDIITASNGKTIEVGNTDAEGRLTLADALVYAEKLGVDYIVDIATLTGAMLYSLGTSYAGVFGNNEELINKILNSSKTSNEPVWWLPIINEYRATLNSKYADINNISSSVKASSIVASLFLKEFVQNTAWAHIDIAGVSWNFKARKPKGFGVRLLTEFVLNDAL
Assay: P. falciparum M17LAP inhibitors, primary screen, biochemical, fluorogenic H-Leu-NHMec substrate, 1536-well (AID 1619);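 also: plate controls were full reaction with DMSO carrier for no effect and no enzyme background for full effect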
Settings: recombinant M17LAP, H-Leu-NHMec fluorogenic kinetic assay; at 30 µM; hits give high values

inhibition, inactive:
Cc1cc(NS(=O)(=O)c2ccc(NC(=O)c3ccc(Br)o3)cc2)nc(C)n1 4.58%
N/C(=N\OC(=O)CCC1CCCC1)c1ccccn1 7.09%
CCOn1c(-n2nc(C)cc2C)nc2ccccc2c1=O -1.28%
Cc1ccc(-c2noc(CCC(=O)NCC3CCN(Cc4cccc(C)c4)CC3)n2)cc1 -0.25%
COc1cc(/C=C2/NC(=O)N(Cc3ccccc3F)C2=O)ccc1Oc1ccc([N+](=O)[O-])cn1 -10.8%
COc1cccc(CN2CCN(C3CCN(c4ccccc4F)CC3)CC2CCO)c1 (stereo not drawn) 3.43%
CCOc1ccc(NC(=O)Cc2cccc3ccccc23)c([N+](=O)[O-])c1 33.7%
COc1ccc(NC(=O)CSc2nncn2C)c([N+](=O)[O-])c1 41.3%
COc1ccc(NC(=O)CSc2ccccc2)c([N+](=O)[O-])c1 13%
COc1ccc(NC(=O)CSc2ccccn2)c([N+](=O)[O-])c1 4.06%
CCOc1ccc(OCC(=O)Nc2ccc(OC)cc2[N+](=O)[O-])cc1 -4.57%
CCOc1ccc(NC(=O)COc2ccccc2)c([N+](=O)[O-])c1 4.93%
CCCc1cc(=O)oc2cc(OCC(=O)Nc3cc(C)on3)ccc12 -41.2%
CCNS(=O)(=O)c1ccc2c(c1)n(C)c(=O)n2C 6.77%
[O-]/C(=C(\C(=S)Nc1ccccc1F)[n+]1ccccc1)c1ccc(-c2ccccc2)cc1 -0.96%
CCc1ccc(N(C(=O)c2snc(C(N)=O)c2N)C(C(=O)NCC2CCCO2)c2cccs2)cc1 (stereo not drawn) -0.4%
Cn1ncc([N+](=O)[O-])c1C(=O)Nc1nc2ccccc2n1CCN1CCCCC1 48.4%
Cc1ccc(NC(=O)COC(=O)Cc2ccsc2)cc1S(=O)(=O)N(C)C 3.8%
CCOC(=O)c1cc(=O)n2nc(-c3ccc(C)cc3)nc2s1 10.8%
CCOC(=O)c1ccc(NC(=O)Cn2nnc(-c3ccccc3F)n2)cc1 -13.6%
CC(C)Cn1c(N)c(C(=O)COC(=O)c2cc(F)cc(F)c2)c(=O)n(C)c1=O 3.99%
CCOc1ccc(C2/C(=C(\O)c3ccc(OC)c(OC)c3)C(=O)C(=O)N2c2cc(C)on2)cc1OC (stereo not drawn) 25.9%
CCOc1cccc(-c2cc(C(=O)NN)[nH]n2)c1 3.47%
C=CCn1c(-c2cccc(OCC)c2)n[nH]c1=S -4.71%
Cc1ccc(C(=O)NC2CCCCNC2=O)cc1C (stereo not drawn) 4.43%
Cc1ccc(Cl)cc1NC(=O)N(C)CCO -0.32%
O=C(O)Cn1cc(C(=S)N2CCOCC2)c2ccccc21 4.61%
O=Cc1cn(CC(=O)N2CCOCC2)c2ccccc12 13.4%
O=C(Cn1cc(C(=S)N2CCOCC2)c2ccccc21)N1CCOCC1 1.74%
O=C(O)Cn1cc(/C=C2/SC(=O)N(CC(=O)N3CCCCCC3)C2=O)c2ccccc21 36.6%
O=C(NCc1ccccc1C(F)(F)F)C1CC(c2ccc(C(F)(F)F)cc2)=NO1 (stereo not drawn) -1.15%
Cc1ccc(CNC(=O)c2ccc3c(=O)n4c(-c5ccc(C)cc5)csc4nc3c2)cc1 4.76%
COC(=O)c1c(C)[nH]c(C(=O)NCc2ccco2)c1C -0.45%
CCC(=O)N(Cc1cc(=O)[nH]c2ccccc12)c1cccc(C)c1 -6.5%
Cc1ccc(-c2cc3nc(-c4ccccc4)cc(N4CCOCC4)n3n2)cc1 -15.5%
O=c1[nH]c(-c2ccc(Cl)cc2)cs1 -0.58%
O=c1cc(-c2ccc(Br)cc2)[nH][nH]1 6.69%
CC(C)Cc1ccc(-c2cc(=O)[nH][nH]2)cc1 3.83%
O=c1cc(-c2ccc(C3CCCCC3)cc2)[nH][nH]1 1.14%
O=c1c(O[C@@H]2O[C@H](CO)[C@H](O)[C@H](O)[C@H]2O)c(-c2ccc(O)c(O)c2)oc2cc(O)cc(O)c12 -6.93%
O=c1c(OC2OC(CO)C(O)C(O)C2O)c(-c2ccc(O)c(O)c2)oc2cc(O)cc(O)c12 (stereo not drawn) 31%
O=C(c1ccc(Br)cc1)N(C1=NCCCCS1)c1ccccc1 -5.89%
CC(Oc1ccc(NC(=O)c2ccco2)cc1)C(=O)N1c2ccccc2CC1C (stereo not drawn) -7.91%
CCOC(=O)c1c(N)c2cc([N+](=O)[O-])cnc2n1C -0.26%
O=C(CSc1nnc(-c2ccc(S(=O)(=O)N3CCCC3)cc2)o1)NCC1CCCO1 (stereo not drawn) -1.86%
CCc1nnc(NC(=O)CSc2nnc(-c3ccco3)o2)s1 4.71%
COC(=O)CSc1nnc(-c2ccc(NS(=O)(=O)c3ccccc3)cc2)o1 55.1%
O=C(NCC1CCCO1)c1ccc(NS(=O)(=O)c2ccccc2)cc1 (stereo not drawn) -3.12%
Cc1cc(NC(=O)Nc2ccc(C)c(C)c2)no1 1.89%
O=C1c2cccc3c([N+](=O)[O-])ccc(c23)C(=O)N1CCc1ccccn1 3.49%
Cc1cccc(OCCOC(=O)C2CCN(S(=O)(=O)c3cccs3)CC2)c1 -6.82%
COc1ccc(C(C)NC(=O)c2cccc([N+](=O)[O-])c2)cc1OC (stereo not drawn) 1.09%
COc1ccc(NC(=S)N/C(=N/S(=O)(=O)c2ccc(C)cc2)c2ccccc2)cc1 -2.37%
OC1(c2ccccc2)CCN(Cc2ccccc2)CC1 11.4%
CCOC(=O)c1cn(Cc2ccccc2)nn1 -4.7%
Cc1ccc(-n2cc(CN3CCN(C(=O)c4ncn[nH]4)CC3)c(-c3ccc(F)cc3)n2)cc1 5.18%
CCCOc1ccc(N2C(=O)CC(SCCc3nc4ccccc4[nH]3)C2=O)cc1 (stereo not drawn) 0.77%
COC(=O)c1ccc(N2C(=O)CC(SCCN)C2=O)cc1 (stereo not drawn) 6.69%
CCCOc1ccc(N2C(=O)CC(SCc3nc4ccccc4[nH]3)C2=O)cc1 (stereo not drawn) 9.24%
CCOc1ccc(N2C(=O)CC(SCC(=O)O)C2=O)cc1 (stereo not drawn) 11.6%
O=c1[nH]c2cccnc2n1-c1cccc([N+](=O)[O-])c1 -2.76%
Fc1ccc(OCc2nc(-c3cccs3)no2)cc1 -5.15%
O=C(Cn1cnc2c(cnn2-c2ccc(Cl)cc2)c1=O)NCC1CCCO1 (stereo not drawn) 8.72%
COc1ccc(C2CC(=O)C=C(NCc3ccc4c(c3)OCO4)C2)cc1 (stereo not drawn) 8.48%
CCN(CC)c1nc(C)c(C(C)=O)cc1C#N 3.26%
COc1ccccc1N1CCN(S(=O)(=O)Cc2ccccc2Cl)CC1 3.75%
COc1ccc(NC(=O)C(c2ccc(C)cc2)N(C)C(=O)c2cnccn2)cc1 (stereo not drawn) 1.36%
C/C(=N\NC(=O)CCc1c(C)n[nH]c1C)c1ccc([N+](=O)[O-])cc1 6.88%
C/C(=N/NC(=O)CC(=O)N/N=C(\C)c1ccc([N+](=O)[O-])cc1)c1ccc([N+](=O)[O-])cc1 9.49%
C/C(=N\NC(=O)CNc1ccccc1)c1ccccc1 -12.8%
C/C(=N\NC(=O)CC1N=C(Cc2ccccc2)NNC1=O)c1ccccc1 (stereo not drawn) 1.8%
Cc1ccc(S(=O)(=O)/N=C(\N)Nc2nc(C)c3cc(C)c(C)cc3n2)cc1 6.15%
O=C(CCSc1ccccc1)Nc1ccc(OCc2ccccc2)cc1 3.34%
COc1ccc(-c2nnc(SCC(=O)N/N=C/c3ccccc3C(=O)O)n2-c2ccccc2)cc1 -3.16%
COc1cc(/C=C(/C#N)c2ccc(F)cc2)ccc1OCc1ccc(C(=O)O)o1 34.9%
COc1cc(/C=C(/C#N)c2nc3ccccc3[nH]2)ccc1OCc1ccc(C(=O)O)o1 -33.5%
N#C/C(=C/c1ccc(OCc2ccc(C(=O)O)cc2)c(Br)c1)c1cccc(F)c1 7.71%
COC(=O)c1ccc(COc2ccc(/C=C(\C#N)c3nc4ccccc4[nH]3)cc2OC)o1 -3.19%
COc1ccc(NC(=O)COC(=O)Cc2c(F)cccc2Cl)cc1 5.4%
COc1ccc(NC(=O)Cc2c(F)cccc2Cl)c(OC)c1 -1.9%
COC(=O)CSc1nc(NC#N)nc(NC(C)(C)C)n1 4.9%
COc1ccc(-c2cc(C)nc(SCc3cccc(C(=O)O)c3)n2)cc1 38.6%
Cn1sc(NC(=O)c2ccccc2Cl)nc1=O -13.2%
Cc1ccc(C(=O)Nc2nc(=O)n(C(=O)c3ccccc3C)s2)cc1 31.9%
O=C(Nc1nc(=O)n(C(=O)c2cccc(C(F)(F)F)c2)s1)c1ccccc1 22.5%
Cc1ccc(C(=O)Nc2nc(=O)n(C)s2)cc1 4.51%
Cn1sc(NC(=O)c2cccc(Cl)c2)nc1=O 12.3%
Cc1ccc(C(=O)Nc2nc(=O)[nH]s2)cc1 -1.57% and 13.4%
O=C(Nc1nc2ccccc2s1)c1ccccc1 0.27%
Cn1sc(NC(=O)c2ccc(Cl)cc2)nc1=O 0.57%
CCN(CC)CCCN1C(=O)CSC1c1ccc2c(c1)OCO2 (stereo not drawn) 20.1%
O=C(NNC(=O)c1ccc(Br)o1)c1ccc(NC(=O)c2ccccc2)cc1 -6.75%
COCCCN(C(=S)NC(=O)c1ccc(C(C)(C)C)cc1)c1c(N)n(Cc2ccccc2)c(=O)[nH]c1=O 16.9%
